The list is not random: actives were taken first. Their share in the collection is about 3.1%.
ATG4B inh: ATG4B protease inhibitors, primary screen, biochemical, fluorescence, uHTS. Cysteine protease ATG4B (Homo sapiens), Q9Y4P1. ATG4B cleavage of LC3-PLA2, NBD-HPC fluorescence, 1 h. inhibition, % at 8.33 µM. 0.51% of 340,000 active. AID 504462, 2011; in the data active = inhibition above about 40%
Target sequence (Q9Y4P1 whole entry, looked up): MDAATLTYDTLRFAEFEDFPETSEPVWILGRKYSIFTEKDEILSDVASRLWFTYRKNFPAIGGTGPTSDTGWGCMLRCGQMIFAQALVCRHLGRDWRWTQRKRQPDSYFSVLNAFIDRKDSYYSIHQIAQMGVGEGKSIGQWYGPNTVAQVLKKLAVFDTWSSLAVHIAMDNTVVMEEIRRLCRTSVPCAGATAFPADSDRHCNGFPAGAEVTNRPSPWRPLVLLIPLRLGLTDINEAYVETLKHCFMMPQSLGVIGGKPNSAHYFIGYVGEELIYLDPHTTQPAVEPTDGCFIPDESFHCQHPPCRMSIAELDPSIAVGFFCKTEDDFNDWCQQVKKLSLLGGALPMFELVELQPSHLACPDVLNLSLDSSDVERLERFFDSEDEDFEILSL
MEKK3 PB1 HTS: modulators of MEKK3-MEK5 PB1 binding, primary screen, biochemical, wildtype MEKK3, multiplex bead flow cytometry, Alexa488-MEK5; binding response (% of control), % at 10 µM; Mitogen-activated protein kinase kinase kinase 3 (Homo sapiens), Q99759; 1.4% of 290,000 active; AID 1529, 2009; bead-based flow cytometry, Alexa488-MEK5 binding to MEKK3; actives lie on both sides; 0 = blocked by unlabeled MEK5, 100 = vehicle;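 active = binding response more than 3 SD above or below the average of its plate-row segment, actives on both sides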;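 note: Alexa488 bead fluorescence after subtracting the streptavidin-only scavenger bead signal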
MEKK2wt PB1 HTS: modulators of MEK5 binding to wildtype MEKK2, primary screen, biochemical, multiplex bead flow cytometry, Alexa488-MEK5; Alexa488-MEK5 binding to MEKK2 WT; actives lie on both sides; binding response (% of control), % at 10 µM; 1.1% of 290,000 active; AID 1531, 2009; in the data active = binding response below about 67% or above about 130%
MEKK2 mut-MEK5: MEK5 binding signal on mutant MEKK2 PB1, primary screen, biochemical, multiplex bead flow cytometry, Alexa488-MEK5 | Alexa488-MEK5 binding to MEKK2 mutant | percent response, % at 10 µM | 0.35% of 290,000 active | AID 1530, 2009; in the data active = percent response above about 24%, passing the limit was not always enough
UBC13 inh: UBC13 polyubiquitin chain formation inhibitors, primary screen, biochemical, TR-FRET, uHTS | 0.47% of 330,000 active | inhibition, % at 20 µM | Ubiquitin-conjugating enzyme E2 N (Homo sapiens), P61088; in the data active = inhibition above about 45%, passing the limit was not always enough
Target sequence (P61088 whole entry, looked up): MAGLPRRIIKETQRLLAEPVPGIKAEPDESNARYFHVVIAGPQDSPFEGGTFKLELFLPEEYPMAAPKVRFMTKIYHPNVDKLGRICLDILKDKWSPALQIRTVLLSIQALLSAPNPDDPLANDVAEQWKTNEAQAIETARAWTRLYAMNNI
PREPL inhibitor: PREPL enzyme inhibitors, primary screen, biochemical, fluorescence polarization. inhibition, % at 5.96 µM. Prolyl endopeptidase-like (Homo sapiens), Q4J6C6. recombinant PREPL, fluorescence polarization activity-based probe. 0.68% of 320,000 active; in the data active = inhibition above about 43%;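 note: 0% = enzyme with DMSO and 100% = wells lacking enzyme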
MEKK2wt confirm: modulators of MEK5 binding to wildtype MEKK2, confirmation, biochemical, single concentration, multiplex bead flow cytometry; 2.4% of 5,900 active; Alexa488-MEK5 binding to MEKK2 WT; actives lie on both sides; shares compounds with MEKK3 PB1 HTS; binding response (% of control), % at 10 µM; AID 1892, 2009; in the data active = binding response below about 16% or above about 210%; inactive = in between
MEKK2mut-MEK5: mutant MEKK2 PB1-MEK5 binding signal retest – biochemical, single concentration, multiplex bead flow cytometry, confirmation; shares compounds with MEKK3 PB1 HTS; Alexa488-MEK5 binding to MEKK2 mutant; percent response, % at 10 µM; 2% of 5,900 active; AID 1893, 2009; in the data active = percent response mostly above about 71%, no sharp cut-off; inactive = mostly below about 38%;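 note: higher means compound restores mutant binding toward wildtype level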
MEKK3 confirm: MEKK3 wild-type PB1 binding to MEK5, inhibitors, confirmation, biochemical, bead multiplex flow cytometry, single concentration, wildtype; shares compounds with MEKK3 PB1 HTS; Alexa488-MEK5 binding to MEKK3; hits give low values; binding response (% of control), % at 10 µM; 1.8% of 5,900 active;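 active = binding response below 72% of control, or above a set upper limit, though filed actives all read lower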;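 note: 100% = DMSO only wells and 0% = binding blocked by excess unlabeled MEK5; lower values mean stronger disruption of MEK5 binding to MEKK3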
* hit, by the source's call; . = no result shown; [ ] = remark or other dose.

SMILES	ATG4B inh	MEKK3 PB1 HTS	MEKK2wt PB1 HTS	MEKK2 mut-MEK5	UBC13 inh	PREPL inhibitor	MEKK2wt confirm	MEKK2mut-MEK5	MEKK3 confirm
CCn1c(SCC(=O)NCc2ccco2)nc2ccccc2c1=O	-3.7	102.0	87.0	-8.0	8.5	17.9	.	.	.
COc1ccc(OCC(=O)N/N=c2\oc3c(OC)cccc3cc2C(N)=O)cc1	0.6	87.0	87.0	-4.0	14.6	0.7	.	.	.
O=C(Nc1ccc(NC(=O)c2ccc(Cl)cc2Cl)cc1)c1ccc2c(c1)OCO2	0.9	99.0	99.0	-5.0	0.3	1.7	.	.	.
COc1ccc2c(c1)C(=O)/C(=C/C=C/c1ccccc1)CC2	-6.2	90.0	71.0*[inhibitor]	-1.0	5.8	-10.2	86.0	-7.0	99.0
COc1ccc([C@H]2CC(=O)C=C(c3ccc4cc[nH]c4c3)C2)cc1	2.9	.	.	.	-11.5	4.6	.	.	.
CCc1ccc(NC(=O)CO/N=C(\C)c2cc3ccccc3o2)cc1	17.6	136.0*	101.0	-1.0	4.5	-30.5	98.0	2.0	101.0
Cc1ccc(NC(=O)CSC2=C(C#N)C(c3ccc4c(c3)OCO4)CC(=O)N2)cc1C (stereo unspecified)	6.1	81.0*[inhibitor]	85.0	-6.0	21.8	8.2	96.0	-6.0	97.0
O=C(CN1C(=O)NC2(CCc3ccccc32)C1=O)Nc1ccccc1Cl (stereo unspecified)	-4.6	.	.	.	3.8	25.8	.	.	.
C[C@@H]1COC(=O)[C@H](CC(=O)OC(C)(C)C)C/C=C\C[C@@H](CC(=O)N[C@H](CO)Cc2ccccc2)C(=O)N1	-6.2	.	.	.	-12.2	18.8	.	.	.
CCCCN(S(=O)(=O)c1ccccc1)S(=O)(=O)c1ccccc1	0.1	102.0	99.0	0.0	3.9	-6.4	.	.	.
O=C(/C=C/c1ccccc1Cl)Nc1ccc(-c2nnc3n2CCCCC3)cc1	4.2	137.0*	102.0	1.0	19.8	0.5	103.0	5.0	107.0
CCN(CC)CCCN(C(=O)c1ccc(OC)cc1)c1nc(-c2ccc(OC)cc2)cs1	-6.9	95.0	165.0*	20.0	14.3	-18.8	153.0	30.0	108.0
CCc1ccc(NC(=O)C2=CC=CN3CCS(=O)(=O)N=C23)cc1	-24.1	.	.	.	-8.5	2.7	.	.	.
Cc1nc2c3cc(F)ccc3n(Cc3ccccc3F)c2s1	-2.0	140.0*	109.0	-1.0	2.8	2.4	89.0	-16.0	89.0
c1ccc(N2CCN(c3nc4ccccc4[nH]3)CC2)nc1	-0.7	74.0*[inhibitor]	84.0	-4.0	17.2	2.9	94.0	-6.0	93.0
O=c1[nH]c(/C=C\c2cccs2)nc(O)c1[N+](=O)[O-]	-3.5	105.0	102.0	-4.0	0.9	0.7	.	.	.
CCN(CC)CCCN(C(=O)c1ccccc1C)c1nc(-c2ccc(OC)cc2)cs1	4.4	107.0	145.0*	20.0	7.9	-17.8	142.0	24.0	109.0
COc1ccc(NS(=O)(=O)c2cccc3cccnc23)cc1	-0.8	72.0*[inhibitor]	89.0	-2.0	-7.5	0.9	107.0	6.0	107.0
Cc1ccc(Cn2cc(S(=O)(=O)c3ccc(Cl)cc3)c(=O)c3cc(F)ccc32)cc1	-7.3	132.0*	102.0	0.0	5.2	16.1	95.0	-8.0	102.0
Cc1ccc(C(C)C)c(OCC(=O)N/N=C/c2ccc(S(=O)(=O)O)o2)c1	-9.6	130.0*	119.0	25.0	-5.4	3.0	95.0	-6.0	100.0
CC(C)(C)CC(C)(C)SSc1n[nH]c(=S)s1	-1.4	.	.	.	.	.	.	.	.
CC(C)(C)CC(=O)Nc1ccc(-c2nnc3n2CCCCC3)cc1	-1.7	99.0	100.0	-1.0	1.1	-3.4	.	.	.
CN(C)c1ccc(/C=C2\SC(=O)N(CC(O)Cn3c4ccccc4c4ccccc43)C2=O)cc1 (stereo unspecified)	-1.5	126.0	95.0	3.0	-25.7	-0.9	.	.	.
COc1cc(C(=O)NCc2ccc(C)cc2)ccc1OCc1c(C)noc1C	-7.8	106.0	106.0	9.0	0.2	9.9	.	.	.
COc1ccc(C(CCN2CCCC(C)C2)c2c(OC)cc(OC)c3c(C)cc(=O)oc23)cc1 (stereo unspecified)	-6.2	120.0	138.0*	7.0	24.8	-16.9	117.0	6.0	104.0
SMILES	ATG4B inh	MEKK3 PB1 HTS	MEKK2wt PB1 HTS	MEKK2 mut-MEK5	UBC13 inh	PREPL inhibitor	MEKK2wt confirm	MEKK2mut-MEK5	MEKK3 confirm
COc1cccc(O)c1CN1CCC(C(=O)Nc2ccc(-c3cccc(C)c3)cc2)CC1	-8.7	119.0	227.0*	61.0*	29.8	-12.3	134.0	16.0	101.0
Cc1cc(C)cc(NC(=S)Nc2cccc3cnccc23)c1	-2.0	107.0	140.0*	7.0	-67.8	.	107.0	3.0	103.0
Cc1cc(OCCOCCNCc2ccccc2)ccc1C(C)C	5.9	109.0	134.0*	6.0	11.2	18.9	100.0	-4.0	103.0
Cn1c(NCc2ccco2)nc2ccccc21	-5.5	16.0*[inhibitor]	25.0*[inhibitor]	-22.0	-14.3	5.0	110.0	15.0	113.0
COc1ccc(C2c3ccc4ccccc4c3Oc3ncn(CCN(C)C)c(=N)c32)cc1 (stereo unspecified)	-3.7	106.0	157.0*	29.0*	35.0	37.8	124.0	15.0	105.0
COc1ccc(/C=C2\SC(=S)N(CC3CCCO3)C2=O)cc1 (stereo unspecified)	3.7	92.0	89.0	-12.0	-13.1	-6.6	.	.	.
C#CCOCCOCCOCCNc1nc(N2CCN(C(=O)[C@H]([C@@H](C)CC)n3cc([C@@H](N)CO)nn3)CC2)nc(N2CCN(C(=O)[C@H](Cc3cc4ccccc4[nH]3)n3cc([C@@H](N)Cc4ccc(O)cc4)nn3)CC2)n1	.	100.0	155.0*	4.0	97.6*	48.8*	231.0*	114.0*	107.0
COc1ccc(-c2csc(N(CCCN(C)C)C(=O)c3cccs3)n2)cc1	-2.8	110.0	130.0	12.0	15.4	-19.0	.	.	.

Screening data deposited in PubChem by several laboratories.
